aSyn UTR act: Activators via SNCA 5'UTR binding, MLPCN | alpha-synuclein 5'UTR reporter, activators screen | activity score, % (tested at 7.5 µM), hits read low | 300,000 compounds, 7.1% hits | AID 1814; in the data active = activity score below about -60%
Numbers stand for hits; . = inactive. A selection follows.

SMILES	aSyn UTR act
O=[N+]([O-])c1ccc(NC(=S)N/C(=N/CS(=O)(=O)c2ccccc2)c2ccccc2)cc1	-92.1
CC(CC(=O)Nc1ccc2c(c1)OCCO2)c1ccccc1 (stereo not drawn)	-160.8
Nc1cnnc(N/N=C\c2ccccc2)c1Cl	-92
CCOc1ccc(N(CC(=O)Nc2ccccc2OC)S(=O)(=O)c2ccccc2)cc1	.
CSc1cccc(NC(=O)c2[nH]c(C)c(C(C)=O)c2C)c1	-138.8
Cc1ccc2nc(-c3ccc(NC(=O)CN4C(=O)NC(C)(c5ccc(OC(F)F)cc5)C4=O)cc3)sc2c1 (stereo not drawn)	-136.3
COc1ccc(C(=O)NCCC2=CCCCC2)cc1	.
COc1ccc([C@@H](C)NC(=O)c2ccc3oc(C(C)C)nc3c2)cc1	-70.5
O=C(/C=C/c1ccccc1)c1ccc2c(c1)OCCCCO2	-197.6
COc1ccccc1C(=O)COC(=O)/C=C/c1ccccc1	-69.0
O=C(Nc1ccccn1)c1ccc(-c2ccccc2)cc1	.
Cc1ccc(NC(=S)NNC(=S)Nc2ccc(C)cc2C)cc1	.
CC(C)c1ccc(NC(=O)c2cccnc2)cc1	-247
Cc1nnc(NC(=O)c2cc3ccccc3o2)s1	-81.5
COC(=O)C1C(=O)c2c([nH]c(C(=O)OC3CCCCC3)c2C)CC1C (stereo not drawn)	-178.3
CC(C)CCOCC(=O)Nc1cccc(C(=O)O)c1	-73
S=C(Nc1ccccn1)c1ccccn1	-114.8
Cc1cccc(NC(=O)C(=O)NCC2CCCO2)c1 (stereo not drawn)	-92
O=C(Nc1c(Cl)cccc1Cl)c1ccc(-c2ccccc2)cc1	-66
CCC(=O)c1ccc(N2CCN(C(=O)c3cccs3)CC2)c(F)c1	-102.9
COc1nc(-c2ccccc2)ccc1-c1noc(-c2ccccc2)n1	-93.7
C#C[C@]1(O)CC[C@H]2[C@@H]3CCc4cc(OC5CCCC5)ccc4[C@H]3CC[C@@]21C	-75
Cc1ccc(C(=O)Nc2nc3ccccc3[nH]2)cc1	.
O=C(Nc1ccccc1)Nc1ccc2ccccc2c1	-141.1
Cc1scc(C(=O)N/N=C/c2ccsc2)c1C	-161.7
SMILES	aSyn UTR act
CCOC(=O)C1CCCCN1C(=O)CCc1c(C)nc2ncnn2c1C (stereo not drawn)	.
COc1cccc(C(=O)NC(=S)Nc2ccc(N(C)C)cc2)c1	-185
CCC(Oc1ccccc1)C(=O)N1CCC(C(N)=O)CC1 (stereo not drawn)	-71.1
CC(=O)c1ccc(OCc2ncc(C(F)(F)F)cc2Cl)cc1	-81.0
CC(=O)NCCOc1ccc2oc3ccccc3c2c1	-133.0
COc1ccc(-c2cc3ccc(O)cc3oc2=O)cc1	-64
Cn1cc(C(=O)N/N=C/c2cccs2)c2ccccc21	-181
O=C(Nc1nc2ccccc2[nH]1)C1CCCO1 (stereo not drawn)	-79
O=C(Nc1cccnc1)c1noc2c1CCCC2	-115
CC1CCC/C(=C\Nc2ccc(C(=O)O)cc2)C1=O (stereo not drawn)	-120.5
Cc1cccnc1Nc1nc(-c2ccc(O)cc2)cs1	-230.8
COc1ccc(/C=N/NC(=O)COc2ccccc2-c2ccccc2)cc1	.
Cc1cc(C(=O)Nc2cc(C(C)(C)C)on2)c(C)o1	-146.6
CCn1c(C)c(C)c2cc(C(=O)Nc3cccc(Cl)c3)ccc21	-117.4
O=c1[nH]c(-c2ccccn2)cc2ccccc12	-117.7
CN1CCN(/N=C/c2cccc(Cl)c2Cl)CC1	-72.4
Cc1cc(C)c2nc(NCc3ccccc3O)sc2c1	-118
C/C(=N\NC(=O)c1sccc1-n1cccc1)c1cccs1	-80
CCN(C(=O)CSc1nnc(Cn2nnc3ccccc32)o1)c1nc(-c2ccccc2)cs1	-105
Fc1cc(Br)ccc1NC(=S)NCCc1ccccc1	-118.6
COc1cccc(C(=O)Nc2ccc(F)cc2F)c1	-114.0
C=CCNC(=O)COc1ccc(Br)cc1Cl	-102.8
CC(=O)c1sc(N/N=C/c2cccc([N+](=O)[O-])c2)nc1C	-170
Nc1nc(NCc2cccs2)nn1-c1ccccc1	-67
C(=N\n1cnnc1)/c1cccc(OCCOc2ccccc2)c1	-65
SMILES	aSyn UTR act
c1cc(CSc2nnc(-c3ccc4c(c3)OCO4)o2)ccn1	-85.9
COc1ccc2[nH]c3c(NCc4ccco4)ncnc3c2c1	-113
Cc1ccc(C(=O)OCC(=O)NCc2cccs2)c(C)c1	-75
Cc1c(C(=O)Nc2cccnc2Cl)oc2ccccc12	-181
CCc1nnc(NC(=O)c2ccc(-c3ccccc3Cl)o2)s1	-160.5
N#C/C(=C/C=C/c1ccccc1)C(=O)Nc1ccccc1	-109
Cn1cc(C(=O)N/N=C/c2ccc3c(c2)OCO3)c2ccccc21	-276
CC(C)(C)c1ccc(C(=O)CS(=O)(=O)c2ccccc2)cc1	-133.2
Cc1ccc(/C=N\NC(=O)c2csnn2)cc1	-69
Cc1csc(SCC(=O)Nc2nc3ccccc3s2)n1	-100
Clc1cccc(Nc2nc(-c3ccncc3)cs2)c1	-159.3
O=C(CSCc1ccccc1Cl)Nc1ccc2c(c1)OCCO2	-151.7
CC1CCc2c(nc3ncnn3c2NCCc2ccccc2F)C1 (stereo not drawn)	-69.5
CN(C)c1oc(/C=C/c2ccccc2)nc1C#N	-262
Cn1nccc1C(=O)Nc1ccc(Cl)cc1	-62.7
COc1ccc(-c2noc(CSc3nnc(CCc4ccccc4)n3-c3ccccc3)n2)cc1OC	.
CCOc1ccc2nc(NC(=O)COC)sc2c1	-97.2
CCCc1ccc(-c2ccc(/C=C/C(=O)O)cc2)nc1	.
CN(C)c1ccc(P(=O)(Nc2ccccc2)N2CCOCC2)c(NC(=O)c2cccs2)c1 (stereo not drawn)	-100
CCc1ccc2nc(NC(=O)C3CSC4(C)CCC(=O)N34)sc2c1 (stereo not drawn)	-107
COc1ccc(N=Cc2c(O)[nH]c3ccccc23)cc1	-144
O=C(COc1ccc(F)cc1)Nc1ccc2c(c1)OCCO2	-144.2
Cn1c(C(=O)N2CCc3ccccc3C2)cc2oc3ccccc3c21	-137
COc1ccc(Nc2cc(C)c3ccccc3n2)cc1	-100.9
Cc1ccc(-c2nnc(N(C)C(=O)c3ccncc3)s2)cn1	-77.4
SMILES	aSyn UTR act
c1ccc(-c2nc3c(ccc4ccccc43)[nH]2)nc1	-157.0
Cc1cccc(OCCN2C(=O)c3ccccc3C2=O)c1	-66.9
COC(=O)c1c(C)[nH]c(C(=O)/C=C/c2ccc(C)cc2)c1C	-73
Cc1csc(NC(=O)c2ccc(Cl)cc2[N+](=O)[O-])n1	-91.8
O=C(Nc1ccccc1Br)c1ccc(OC(=S)N2CCOCC2)cc1	-192
N/C(=N\OC(=O)c1ccccc1F)c1cccc([N+](=O)[O-])c1	-183
COC(=O)N/N=C/c1ccc(Oc2ccccc2)cc1	-69
CCOc1ccc(/C=C/C(=O)c2ccccc2)cc1OC	-112
COc1ccc(CCN2CCCC(CN(C)C(=O)c3ccoc3)C2)cc1 (stereo not drawn)	-109
COc1cccc(NC(=O)c2ccco2)c1	-116
COc1cccc(Nc2nc(-c3ccc4c(c3)OCCO4)cs2)c1	-227
N#Cc1ccccc1CSc1nc2ccc(NC(=O)c3ccccc3C(=O)O)cc2s1	-87
Cc1ccc(/C=C2\SC(=S)N(CC3CCCO3)C2=O)o1 (stereo not drawn)	-68.0
NS(=O)(=O)c1ccc(CCNC(=O)c2ccc3ccccc3n2)cc1	-82.9
Cc1ccc(/C=C2/C(=O)ON=C2c2ccccc2)o1	-65.7
COc1ccc(O)c(C(=O)CC(=O)c2ccc(F)cc2)c1	.
Cc1nc2ccc(C(=O)Nc3ccccc3Cl)cc2s1	-235
